Structures can show the parent of a compound that is named as a salt. ± gives the standard deviation of the averaged measurements. In all, about 1,600 compounds were measured (“mitochondrial oxygen consumption rate normalised to cell number, Z score over the library”: median about 0.065, lowest 2% from about -2.2 on). For the sample, the lowest values were picked, then their nearest neighbours and some compounds at random.

The results in this text go back to the supplement of paper PMC4962491.

The subject of this experiment is FaDu. Kind of experiment: mitochondrial oxygen consumption rate normalised to cell number, Z score over the library; higher = higher oxygen consumption (negative = OCR reduction). As to conditions: treatment time 24 h; assay medium: 5 mM galactose, 5 mM pyruvate, 4 mM glutamine; 10 µM. Here is the method:
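Primary screen: FaDu cells were incubated 24 h with Pharmakon 1600 / TDI oncology set compounds at 2 or 10 uM. Mitochondrial-specific OCR (basal minus 2 uM antimycin A) was measured on a Seahorse XF96 in assay medium with 5 mM galactose, 5 mM pyruvate and 4 mM glutamine, then corrected for Hoechst cell number and expressed as a Z score […]. Compounds that cut cell number by >66% were excluded. Two repeats.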
As to `CN(C)CC(c1ccc(O)cc1)C1(O)CCCCC1` (stereo not given), the “mitochondrial oxygen consumption rate normalised” value was 0.524 ± 0.65.
Under `S=C=Nc1ccc(N=C=S)cc1` stands 0.759 ± 0.026.
Under `CC(=O)O[C@H]1C(=O)[C@@]2(C)[C@H]([C@H](OC(=O)c3ccccc3)[C@]3(O)C[C@H](OC(=O)[C@H](O)[C@@H](NC(=O)c4ccccc4)c4ccccc4)C(C)=C1C3(C)C)[C@]1(OC(C)=O)CO[C@@H]1C[C@@H]2O` stands 0.221 ± 0.61.
For `CC(=O)O[C@H]1C(=O)[C@@]2(C)[C@H]([C@H](OC(=O)c3ccccc3)[C@]3(O)C[C@H](OC(=O)[C@H](O)[C@@H](NC(=O)c4ccccc4)c4ccccc4)C(C)=C1C3(C)C)[C@]1(OC(C)=O)CO[C@@H]1C[C@@H]2O` [Paclitaxel], the “mitochondrial oxygen consumption rate normalised” value is -0.326 ± 0.26.
With `CCCCCC(C)N` (stereo not given) the figure was -0.846 ± 0.93.
Under `CC#CCn1c(N2CCC[C@@H](N)C2)nc2c1c(=O)n(Cc1nc(C)c3ccccc3n1)c(=O)n2C` stands 0.0591 ± 0.1; under `CCCCC(=O)O[C@H]1CC[C@H]2[C@@H]3CCc4cc(O)ccc4[C@H]3CC[C@]12C`, -0.519 ± 0.44.
Under `CCCCC(CC)COC(=O)CC(C(=O)OCC(CC)CCCC)S(=O)(=O)O` (stereo not given) stands 0.149 ± 0.34; under `CCCCC(CC)CN=C(N)N=C(N)NCCCCCCNC(N)=NC(N)=NCC(CC)CCCC` (stereo not given), -4.17 ± 0.22; under `CC(=O)Nc1ccc(OC(=O)c2ccccc2O)cc1`, -0.337 ± 0.25.
Turning to `CC(CCc1ccc(O)cc1)NCC(O)c1ccc(O)cc1` (stereo not given), the “mitochondrial oxygen consumption rate normalised” value turned out to be 0.0984 ± 0.26.
Consider `CNNCc1ccc(C(=O)NC(C)C)cc1`, for which the “mitochondrial oxygen consumption rate normalised” value is 0.342 ± 0.2.
On to `CNNCc1ccc(C(=O)NC(C)C)cc1` [Procarbazine HCl], for which the “mitochondrial oxygen consumption rate normalised” value was 0.127 ± 0.26.
With `C[C@H]1C[C@H]2[C@@H]3CCC4=CC(=O)C=C[C@]4(C)[C@@]3(F)[C@@H](O)C[C@]2(C)[C@@]1(O)C(=O)COP(=O)(O)O` the figure was -0.398 ± 0.27.
Under `CS(=O)(=O)OCCCCOS(C)(=O)=O` [Busulfan] stands 0.391 ± 1.2.
With `CS(=O)(=O)OCCCCOS(C)(=O)=O` the figure was 0.716 ± 1.1; with `O=C(Nc1ccc([N+](=O)[O-])cc1Cl)c1cc(Cl)ccc1O`, -5.97 ± 0.27; with `NC(=O)c1ccc([N+](=O)[O-])cc1Cl`, 0.965 ± 0.77.
Regarding `O=C(O)COCCN1CCN([C@H](c2ccccc2)c2ccc(Cl)cc2)CC1`, the “mitochondrial oxygen consumption rate normalised” value was -0.965 ± 0.4.
Take `COc1ccc2nc3cc(Cl)ccc3c(Nc3cc(CN4CCCC4)c(O)c(CN4CCCC4)c3)c2n1`: the “mitochondrial oxygen consumption rate normalised” value was -0.0207 ± 0.29.
As for `COc1cc2c(N3CCN(C(=O)Nc4ccc(OC(C)C)cc4)CC3)ncnc2cc1OCCCN1CCCCC1`, the “mitochondrial oxygen consumption rate normalised” value was 0.241 ± 0.61.
Under `COc1ccc(OC)c(C(O)CNC(=O)CN)c1` (stereo not given) stands 0.934 ± 0.11.
With `C[n+]1ccccc1/C=N/O` the figure was 0.788 ± 0.1; with `Cc1ncc(C[n+]2csc(CCO)c2C)c(N)n1`, 1.53 ± 0.67.
`CC1(O)CCC(C(C)(C)O)CC1` (stereo not given): the “mitochondrial oxygen consumption rate normalised” value was 0.228 ± 0.62.
Under `CO[C@@]12[C@H](COC(N)=O)C3=C(C(=O)C(C)=C(N)C3=O)N1C[C@@H]1N[C@@H]12` stands -2.77 ± 0.14.
Under `O=C(O)CCC(=O)OC[C@@H](NC(=O)C(Cl)Cl)[C@H](O)c1ccc([N+](=O)[O-])cc1` stands -1.19 ± 0.7; under `CC1CC(OC(=O)C(O)c2ccccc2)CC(C)(C)C1` (stereo not given), 0.62 ± 0.34; under `C[C@@H](c1ncncc1F)[C@](O)(Cn1cncn1)c1ccc(F)cc1F`, -0.0277 ± 0.47.
Under `Cc1cc(N)c2ccccc2[n+]1CCCCCCCCCC[n+]1c(C)cc(N)c2ccccc21` stands -2.58 ± 0.47.
In the case of `O=C1NS(=O)(=O)c2ccccc21`, the “mitochondrial oxygen consumption rate normalised” value was 0.156 ± 0.036.
Under `COC(=O)C(N)CS` (stereo not given) stands 0.244 ± 0.32; under `CC(=O)CC(c1ccc([N+](=O)[O-])cc1)c1c(O)c2ccccc2oc1=O` (stereo not given), 0.325 ± 0.51.
Take `CCOc1cc(NC(C)=O)ccc1C(=O)OC`: the “mitochondrial oxygen consumption rate normalised” value was -0.0275 ± 0.23.
With `CO[C@H](C(=O)[C@@H](O)[C@@H](C)O)[C@@H]1Cc2cc3cc(O[C@H]4C[C@@H](O[C@@H]5C[C@@H](O)[C@H](O)[C@@H](C)O5)[C@H](O)[C@@H](C)O4)c(C)c(O)c3c(O)c2C(=O)[C@H]1O[C@H]1C[C@@H](O[C@@H]2C[C@@H](O)[C@@H](O[C@@H]3C[C@](C)(O)[C@H](O)[C@@H](C)O3)[C@@H](C)O2)[C@H](O)[C@@H](C)O1` the figure was -3.768 ± 0.0062; with `CC1CC2C3CCC4=CC(=O)C=CC4(C)C3(F)C(O)CC2(C)C1C(=O)CO` (stereo not given), 0.242 ± 0.014; with `CC(C)CCCC(C)NC(C)C` (stereo not given), 0.505 ± 0.85.
As to `CNC(=O)c1c(I)c(NC(C)=O)c(I)c(C(=O)O)c1I`, the “mitochondrial oxygen consumption rate normalised” value is -0.0805 ± 0.4.
With `CN1CCCN=C1/C=C/c1cccc(O)c1`, the “mitochondrial oxygen consumption rate normalised” value was found to be 0.441 ± 0.03.
With `CCOc1ccc(S(=O)(=O)O)c2cccnc12`, the “mitochondrial oxygen consumption rate normalised” value amounted to 0.206 ± 0.45.
As to `CC(C)(C)CC(C)(C)c1cc(Cc2cc(C(C)(C)CC(C)(C)C)cc(-n3nc4ccccc4n3)c2O)c(O)c(-n2nc3ccccc3n2)c1`, the “mitochondrial oxygen consumption rate normalised” value was 0.425 ± 0.54.
With `O=C1c2ccccc2C(=O)C1c1ccccc1` the figure was -1.52 ± 0.92; with `NC[C@H]1O[C@H](O[C@H]2[C@H](O[C@@H]3O[C@H](CO)[C@@H](O)[C@H]3O)[C@@H](O)[C@H](N)C[C@@H]2N)[C@H](N)[C@@H](O)[C@@H]1O`, 0.994 ± 0.3.
With `CCCCC(CC)COC(=O)C=Cc1ccc(OC)cc1` (stereo not given) the figure was 0.103 ± 0.58.
As for `CCCCCCCCNC(C)C(O)c1ccc(SC(C)C)cc1` (stereo not given), the “mitochondrial oxygen consumption rate normalised” value is -3.24 ± 0.087.
Under `CC(NCCc1ccc(O)cc1)C(O)c1ccc(O)cc1` (stereo not given) stands -0.342 ± 0.3; under `CC(COc1ccccc1)NC(C)C(O)c1ccc(O)cc1` (stereo not given), 0.554 ± 0.81.
Under `CCCCC(CC)COC(=O)c1ccccc1O` (stereo not given) stands 0.409 ± 0.072.
For the compound `Clc1ccc(COC(Cn2ccnc2)c2ccc(Cl)cc2Cl)cc1` (stereo not given), the “mitochondrial oxygen consumption rate normalised” value was -2.19 ± 0.39.
On to `Clc1ccc(COC(Cn2ccnc2)c2ccc(Cl)cc2Cl)c(Cl)c1` (stereo not given), for which the “mitochondrial oxygen consumption rate normalised” value is -0.399 ± 0.35.
Consider `C=CCOC(Cn1ccnc1)c1ccc(Cl)cc1Cl` (stereo not given), for which the “mitochondrial oxygen consumption rate normalised” value is -0.834 ± 0.055.
With `NC(=O)[C@@H]1CCCN1C(=O)[C@H](Cc1c[nH]cn1)NC(=O)[C@@H]1CCC(=O)N1` the figure was -1.1 ± 0.47.
As to `CC(C)CC(N)=O`, the “mitochondrial oxygen consumption rate normalised” value turned out to be 0.337 ± 0.48.
With `O=C([O-])/C=C/C(=O)[O-].[Fe+2]` the figure was -0.129 ± 0.31; with `CC(=O)Oc1cccc(O)c1`, 0.689 ± 0.62.
For the compound `CC(O)C(=O)O.N` (stereo not given), the “mitochondrial oxygen consumption rate normalised” value was 0.0377 ± 0.64.
With `Nc1ncn([C@H]2C[C@H](O)[C@@H](CO)O2)c(=O)n1` [Decitabine] the figure was 0.0464 ± 0.58; with `Nc1ccn([C@@H]2O[C@H](CO)[C@@H](O)[C@@H]2O)c(=O)n1`, 0.901 ± 0.043; with `Nc1ncn([C@@H]2O[C@H](CO)[C@@H](O)[C@H]2O)c(=O)n1` [Azacitidine], 0.38 ± 0.39.
Under `Nc1ccn([C@@H]2O[C@H](CO)[C@@H](O)[C@@H]2O)c(=O)n1` [Cytarabine;  Ara-C] stands 1.36 ± 0.84.
Under `Nc1ncn([C@@H]2O[C@H](CO)[C@@H](O)[C@H]2O)c(=O)n1` stands -2.25 ± 0.072; under `Nc1nc2[nH]cnc2c(=S)[nH]1`, -2.58 ± 0.18; under `Nc1nc2[nH]cnc2c(=S)[nH]1` [Thioguanine], 0.0465 ± 0.27.
With `S=c1[nH]cnc2nc[nH]c12`, the “mitochondrial oxygen consumption rate normalised” value was -1.7 ± 0.17.
As to `CN1CCN(c2cc3c(cc2F)c(=O)c(C(=O)O)cn3-c2ccc(F)cc2)CC1`, the “mitochondrial oxygen consumption rate normalised” value was -0.0696 ± 0.52.
For `CCCCCCCCCCCCCCCCOP(=O)([O-])OCC[N+](C)(C)C`, the “mitochondrial oxygen consumption rate normalised” value is -1.18 ± 0.45.
Under `CCC(=O)NCC[C@@H]1CCc2ccc3c(c21)CCO3` stands -0.125 ± 0.067.
Take `CCN(CC)CCNC(=O)c1c(C)[nH]c(/C=C2\C(=O)Nc3ccc(F)cc32)c1C` [Sunitinib Malate]: the “mitochondrial oxygen consumption rate normalised” value is -0.335 ± 0.17.
For `CCCCCCCCCCOc1cc2c(O)c(C(=O)OCC)cnc2cc1OCC`, the “mitochondrial oxygen consumption rate normalised” value was -0.591 ± 0.88.
With `Cc1cc2nc3ccc(N(C)C)cc3[s+]c2cc1N`, the “mitochondrial oxygen consumption rate normalised” value was -0.959 ± 0.51.
With `CN(C)CCC=C1c2ccccc2COc2ccccc21` the figure was 0.0965 ± 0.76.
With `CC(=O)Oc1cc(C(C)C)c(OCCN(C)C)cc1C` the figure was -0.219 ± 0.18.
For the compound `O=C1CC[C@@H](C(=O)O)N1`, the “mitochondrial oxygen consumption rate normalised” value was 0.186 ± 1.2.
Under `O=C1[C@H](CC[C@H](O)c2ccc(F)cc2)[C@@H](c2ccc(O)cc2)N1c1ccc(F)cc1` stands -0.13 ± 0.35; under `COc1ccc2c(c1OC)C(=O)O[C@@H]2[C@H]1c2c(cc3c(c2OC)OCO3)CCN1C`, 0.129 ± 0.48; under `COc1ccc2cc3[n+](cc2c1OC)CCc1cc2c(cc1-3)OCO2`, -5.87 ± 0.012.
With `CC[C@H]1OC(=O)[C@H](C)C(=O)[C@H](C)[C@@H](O[C@@H]2O[C@H](C)C[C@H](N(C)C)[C@H]2O)[C@](C)(OC)C[C@@H](C)C(=O)[C@H](C)[C@H]2N(CCCCn3cnc(-c4cccnc4)c3)C(=O)O[C@]12C` the figure was -0.0307 ± 0.49; with `NC(=O)NS(=O)(=O)c1ccc(N)cc1`, 0.826 ± 1.4; with `Cc1cc(-c2ccc(/N=N/c3ccc4c(S(=O)(=O)O)cc(S(=O)(=O)O)c(N)c4c3O)c(C)c2)ccc1/N=N/c1ccc2c(S(=O)(=O)O)cc(S(=O)(=O)O)c(N)c2c1O`, 1.24 ± 1.
`Cc1cc(=O)oc2cc(O)ccc12`: the “mitochondrial oxygen consumption rate normalised” value was 0.758 ± 0.23.
